# Measurements reported in PubChem BioAssay (NCI).
# Compounds without any hit were thinned out: in the full panel of roughly 79,000, 15% have a hit. Values without a mark were called inactive. Active and inactive are the calls of the source. Cut-off read from the data, not from the text of the source: active = growth inhibition above about 70%; inactive = the rest.
# What was measured:
# [1] = NCI Yeast Anticancer Drug Screen. Data for the rad52 strain (AID 147);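 note: 0% = growth of vehicle-treated control cultures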; details: S. cerevisiae rad52 mutant growth inhibition, hits give high values
# Outline: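 Here a repair-compromised yeast strain receives each compound; its growth is then quantified and normalised to vehicle-only controls.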
# [2] = NCI Yeast Anticancer Drug Screen. Data for the wt1 strain (AID 149);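 note: 0% = growth of vehicle-treated wt1 cultures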; details: S. cerevisiae wt1 strain (SPY 50644) growth inhibition, hits give high values
# Outline: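 Each compound is tested on wt1 yeast and the loss of growth versus vehicle gives the inhibition value.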
# [3] = NCI Yeast Anticancer Drug Screen. Data for the rad50EPP+ strain (AID 151);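 note: 0% = growth of vehicle-treated control cultures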; details: S. cerevisiae rad50 mutant strain, hits give high values
# Outline: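 Read-out is yeast growth inhibition relative to vehicle; cells used were the rad50EPP+ strain.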
# [4] = NCI Yeast Anticancer Drug Screen. Data for the mgt1 strain (AID 153); details: S. cerevisiae mgt1 mutant growth inhibition, hits give high values
# Outline: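 Measured: inhibition of mgt1 yeast growth by compound, normalized to vehicle-treated cultures.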
# [5] = NCI Yeast Anticancer Drug Screen. Data for the rad50 strain (AID 155);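 note: 0% = growth of vehicle-only cultures of the same strain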; details: S. cerevisiae rad50 strain growth inhibition, hits give high values
# Outline: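 Vehicle-treated cultures provide the reference for the growth inhibition reported for compound-exposed, repair-deficient yeast.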
# [6] = NCI Yeast Anticancer Drug Screen. Data for the mec2-1 strain (AID 157); details: S. cerevisiae mec2-1 strain, hits give high values
# Outline: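 Using mec2-1 yeast: add compound, measure growth, express inhibition versus vehicle-treated cultures.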
# [7] = NCI Yeast Anticancer Drug Screen. Data for the rad14 strain (AID 159);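 note: 0% = growth of vehicle-treated control cultures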; details: S. cerevisiae rad14 strain growth inhibition, hits give high values
# Outline: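 Inhibition of growth is reported for a repair-deficient yeast mutant following compound treatment, calculated relative to cultures that received vehicle.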
# [8] = NCI Yeast Anticancer Drug Screen. Data for the sgs1 mgt1 strain (AID 161);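 note: 0% = growth of cultures given vehicle only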; details: S. cerevisiae sgs1 mgt1 strain, hits give high values
# Outline: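 Growth of a repair-deficient yeast mutant was monitored after compound treatment and expressed as inhibition relative to vehicle-treated cultures.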
# [9] = NCI Yeast Anticancer Drug Screen. Data for the cln2 rad14 strain (AID 165);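 note: 0% = growth equal to vehicle treated cultures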; details: S. cerevisiae cln2 rad14 strain, hits give high values
# Outline: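 Yeast strain cln2 rad14, bearing defects in cell cycle control and DNA repair, serves as the test system; values reflect growth inhibition compared with vehicle.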
# [10] = NCI Yeast Anticancer Drug Screen. Data for the bub3 strain (AID 167); details: S. cerevisiae bub3 mutant strain, hits give high values
# Outline: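 Mutant yeast screening strain plus compound; vehicle-treated cultures serve as the 0% inhibition reference.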
# [11] = NCI Yeast Anticancer Drug Screen. Data for the wt2 strain (AID 169); details: S. cerevisiae wt2 strain growth inhibition, hits give high values
# Outline: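 Treated yeast vs. vehicle-treated yeast: growth inhibition determined.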
# [12] = NCI Yeast Anticancer Drug Screen. Data for the mlh1 strain (AID 171);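 note: 0% = growth of vehicle-treated control cultures of the same strain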; details: S. cerevisiae mlh1 strain growth inhibition, hits give high values
# Outline: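 A yeast strain with a defined genetic lesion serves as the test organism. Cultures receive compound or vehicle, and growth is measured.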
# [13] = NCI Yeast Anticancer Drug Screen. Data for the sgs1 strain (AID 173);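 note: 0% = growth of vehicle-only control cultures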; details: S. cerevisiae sgs1 mutant, hits give high values
# Outline: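 A genetically defined yeast mutant is incubated with the test compound, and its growth is compared to that of the same strain given vehicle.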
# [14] = NCI Yeast Anticancer Drug Screen. Data for the mlh1 rad18 strain (AID 175); details: S. cerevisiae mlh1 rad18 strain growth inhibition, hits give high values
# Outline: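 Steps: expose repair-defective yeast to compound; measure growth; express inhibition against vehicle-treated controls.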
# [15] = NCI Yeast Anticancer Drug Screen. Data for the rad18 strain (AID 177); details: S. cerevisiae rad18 mutant growth inhibition, hits give high values
# Outline: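 Measured value is growth inhibition of a yeast strain bearing a DNA repair alteration, referenced to vehicle-treated cells.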
# [16] = at 5.0 µM (retest, dose inferred, filed as 0.5)
# [17] = at 50.0 µM (retest, dose inferred, filed as 5.0)
smiles,measurement,setting,value
O=S(=O)(CCCl)c1ccccc1Cl,growth inhibition,[1]; at 1.2 µM,-5%
same,growth inhibition,[1]; at 3.7 µM,1%
same,growth inhibition,[1]; at 11.0 µM,42%
same,growth inhibition,[1]; at 33.0 µM,93% (active)
same,growth inhibition,[1]; at 100.0 µM,99% (active)
same,growth inhibition,[2]; at 1.2 µM,3%
same,growth inhibition,[2]; at 3.7 µM,23%
same,growth inhibition,[2]; at 11.0 µM,33%
same,growth inhibition,[2]; at 33.0 µM,94% (active)
same,growth inhibition,[2]; at 100.0 µM,98% (active)
same,growth inhibition,[3]; at 1.2 µM,-7%
same,growth inhibition,[3]; at 3.7 µM,15%
same,growth inhibition,[3]; at 11.0 µM,43%
same,growth inhibition,[3]; at 33.0 µM,79% (active)
same,growth inhibition,[3]; at 100.0 µM,84% (active)
same,growth inhibition,[4]; at 1.2 µM,1%
same,growth inhibition,[4]; at 3.7 µM,1%
same,growth inhibition,[4]; at 11.0 µM,41%
same,growth inhibition,[4]; at 33.0 µM,96% (active)
same,growth inhibition,[4]; at 100.0 µM,98% (active)
same,growth inhibition,[5]; at 1.2 µM,-8%
same,growth inhibition,[5]; at 3.7 µM,-12%
same,growth inhibition,[5]; [16],-119%
same,growth inhibition,[5]; at 11.0 µM,65%
same,growth inhibition,[5]; at 33.0 µM,94% (active)
same,growth inhibition,[5]; [17],79% (active)
same,growth inhibition,[5]; at 50.0 µM,94.2% (active)
same,growth inhibition,[5]; at 100.0 µM,98% (active)
same,growth inhibition,[6]; at 1.2 µM,2%
same,growth inhibition,[6]; at 3.7 µM,8%
same,growth inhibition,[6]; [16],-36%
same,growth inhibition,[6]; at 11.0 µM,19%
same,growth inhibition,[6]; at 33.0 µM,83% (active)
same,growth inhibition,[6]; [17],79% (active)
same,growth inhibition,[6]; at 50.0 µM,91.8% (active)
same,growth inhibition,[6]; at 100.0 µM,98% (active)
same,growth inhibition,[7]; at 1.2 µM,-2%
same,growth inhibition,[7]; at 3.7 µM,11%
same,growth inhibition,[7]; at 11.0 µM,45%
same,growth inhibition,[7]; at 33.0 µM,91% (active)
same,growth inhibition,[7]; at 100.0 µM,99% (active)
same,growth inhibition,[8]; [16],-42%
same,growth inhibition,[8]; [17],87% (active)
same,growth inhibition,[8]; at 50.0 µM,90.8% (active)
same,growth inhibition,[9]; [16],-42%
same,growth inhibition,[9]; [17],25%
same,growth inhibition,[9]; at 50.0 µM,84.3% (active)
same,growth inhibition,[10]; at 1.2 µM,-1%
same,growth inhibition,[10]; at 3.7 µM,6%
same,growth inhibition,[10]; [16],-59%
same,growth inhibition,[10]; at 11.0 µM,38%
same,growth inhibition,[10]; at 33.0 µM,94% (active)
same,growth inhibition,[10]; [17],80% (active)
same,growth inhibition,[10]; at 50.0 µM,90.7% (active)
same,growth inhibition,[10]; at 100.0 µM,98% (active)
same,growth inhibition,[11]; at 1.2 µM,8%
same,growth inhibition,[11]; at 3.7 µM,32%
same,growth inhibition,[11]; at 11.0 µM,64%
same,growth inhibition,[11]; at 33.0 µM,98% (active)
same,growth inhibition,[11]; at 100.0 µM,99% (active)
same,growth inhibition,[12]; at 1.2 µM,-10%
same,growth inhibition,[12]; at 3.7 µM,-1%
same,growth inhibition,[12]; at 11.0 µM,27%
same,growth inhibition,[12]; at 33.0 µM,90% (active)
same,growth inhibition,[12]; at 100.0 µM,97% (active)
same,growth inhibition,[13]; at 1.2 µM,-5%
same,growth inhibition,[13]; at 3.7 µM,0%
same,growth inhibition,[13]; at 11.0 µM,64%
same,growth inhibition,[13]; at 33.0 µM,95% (active)
same,growth inhibition,[13]; at 100.0 µM,99% (active)
same,growth inhibition,[14]; [16],-115%
same,growth inhibition,[14]; [17],81% (active)
same,growth inhibition,[14]; at 50.0 µM,90.2% (active)
same,growth inhibition,[15]; at 1.2 µM,-1%
same,growth inhibition,[15]; at 3.7 µM,13%
same,growth inhibition,[15]; at 11.0 µM,83% (active)
same,growth inhibition,[15]; at 33.0 µM,96% (active)
same,growth inhibition,[15]; at 100.0 µM,98% (active)
